The source of these data is PubChem BioAssay (Tox21).

Test [1] can be described thus: A CellTox Green Cytotoxicity Assay to monitor cytotoxicity in HepG2 cells - 32 hour (AID 1224883). Further: nearly all actives have a fitted effect of over 50% in size. Further: potency means the concentration at half of the fitted maximal effect. The essentials: (§1)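 HepG2 cells, 600/well, preincubated 5 h with CellTox Green dye, then exposed to Tox21 compounds in DMSO at 37 C for up to 40 h. Dead-cell DNA fluorescence read at the indicated time point.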
Test [2] is described as follows: qHTS RealTime-Glo MT Cell Viability Assay in HepG2 cells - 16 hour (AID 1224885). Further: nearly all actives have a fitted effect of over 50% in size. The essentials:
(§2)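 Compound treatment began 5 h after plating HepG2 cells (600/well) with NanoLuc luciferase and prosubstrate. Plates stayed at 37 C for 40 h; luminescence was captured at six time points, 0 h through 40 h.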
For orientation: In qHTS, concentration-response curves come from the screen itself.

Test [3] can be described thus: qHTS RealTime-Glo MT Cell Viability Assay in HEK293 cells - 24 hour (AID 1224886). Further: top concentration of the series differs between compounds; nearly all actives have a fitted effect of over 50% in size. Summed up: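 Quantitative high-throughput screen of the Tox21 10K library in HEK293: cells and RealTime-Glo reagents plated together, compound added at 5 h, luminescence monitored through 40 h at 37 C.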
Test [4] can be described thus: qHTS RealTime-Glo MT Cell Viability Assay in HEK293 cells - 8 hour (AID 1224887). Further: top concentration of the series differs between compounds; nearly all actives have a fitted effect of over 50% in size. The essentials:
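600 cells/well were plated with the nonlytic NanoLuc/prosubstrate reagent, pre-incubated 5 h, then given 23 nL of compound in DMSO. Incubation at 37 C for 40 h, with luminescence from viable-cell-reduced substrate read repeatedly from 0 h.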

Test [5] in a line: A CellTox Green Cytotoxicity Assay to monitor cytotoxicity in HEK293 cells - 16 hour (AID 1224888). Further: nearly all actives have a fitted effect of over 35% in size. The essentials: (§3)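 HEK293 cells, 600/well, were preincubated 5 hours and then exposed to compounds at 37 C for up to 40 hours. A cell-impermeant cyanine dye staining dead-cell DNA was read by fluorescence at 0, 8, 16, 24, 32 and 40 h time points.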
Test [6] in a line: qHTS RealTime-Glo MT Cell Viability Assay in HepG2 cells - 0 hour (AID 1224889). Further: nearly all actives have a fitted effect of over 50% in size. Further: potency means the concentration at half of the fitted maximal effect. Summed up:
as §2

Test [7] can be described thus: A CellTox Green Cytotoxicity Assay to monitor cytotoxicity in HepG2 cells - 8 hour (AID 1224890). Further: nearly all actives have a fitted effect of over 45% in size. Summed up: as §1
A short description of test [8]: qHTS assay to identify small molecule antagonists of the estrogen receptor alpha (ER-alpha) signaling pathway using the BG1 cell line in the presence of 0.1 nM 17-beta-estradiol - cell viability counter screen (AID 1259241). Further: nearly all actives have a fitted effect of over 40% in size. The essentials: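 In this screen, hormone-deprived VM7Luc4E2 cells were seeded at 4,000 per well, dosed with compound and 0.1 nM estradiol final, and incubated 22 hr at 37C and 5% CO2; fluorogenic live-cell protease signal reported viability.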

Test [9] in a line: qHTS assay to identify small molecule antagonists of the androgen receptor (AR) signaling pathway using the MDA cell line in the presence of 0.5 nM R1881 - cell viability counter screen (AID 1259242). Further: nearly all actives have a fitted effect of over 45% in size. Summed up:
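MDA-kb2 cells (MMTV-luciferase, AR/GR responsive) were treated with compounds plus 0.5 nM R1881 (final) for 16 hr at 37C, 0% CO2. Viability was then read in the same wells as live-cell protease fluorescence (CellTiter-Fluor, 30 min).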

Test [10] deals with Estrogen receptor (Homo sapiens) (UniProt P03372). The test is described as follows: qHTS assay to identify small molecule antagonists of the estrogen receptor alpha (ER-alpha) signaling pathway using the BG1 cell line in the presence of 0.1 nM 17-beta-estradiol (AID 1259244). Further: nearly all actives have a fitted effect of over 50% in size. The essentials: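 VM7Luc4E2 cells (endogenous full-length ER-alpha, 4×ERE-luciferase), kept 5 days in phenol red-free, charcoal-stripped FBS medium; 4,000 cells/well. Compounds added with 0.1 nM (final) 17beta-estradiol, 22 hr at 37C; luminescence read with ONE-Glo after 30 min.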

Test [11] is described as follows: qHTS assay to identify small molecule phospholipidosis (PLD) inducers (AID 1259344; active means well fitted curve in the direction sought with a large enough effect; an effect the other way counts as inactive or inconclusive). The essentials:
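Fluorescent phospholipid staining (LipidTOX Red) measured by automated microscopy in fixed HepG2 cells after 24 h treatment; nuclei counterstained with Hoechst 33342; amiodarone as reference inducer.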

Test [12] can be described thus: qHTS assay to identify small molecule HDAC inhibitors (AID 1259364). Further: nearly all actives have a fitted effect of over 45% in size. Further: potency means the concentration at half of the fitted maximal effect. The essentials: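 Wild-type HCT-116 cells, plated overnight at 37 C, exposed to compounds 2 hr at 37 C; luminogenic HDAC-Glo substrate then added 30 min at room temperature. Luminescence reports relative endogenous class I/II HDAC activity.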
A short description of test [13]: qHTS assay to identify small molecule HDAC inhibitors - cell viability counter screen (AID 1259365). Summed up: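 Measured quantity is CellTiter-Glo luminescence from wild-type HCT-116 cells after compound incubation of 2hr at 37C, 5% CO2; reagent developed 30min at room temperature.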
Test [14] in a line: qHTS assay to identify small molecule agonists of the sonic hedgehog signaling (Shh) pathway - cell viability counter screen (AID 1259366). Further: nearly all actives have a fitted effect of over 50% in size. Summed up: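 In quantitative high-throughput format, 3T3 Gli1-Luc cells were exposed to compounds for 24hr and multiplexed for viability using CellTiter-Fluor, incubated 1hr at 37C before the fluorescence read.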
Test [15] can be described thus: qHTS assay to identify small molecule antagonists of the sonic hedgehog signaling (Shh) pathway - cell viability counter screen (AID 1259367). Further: nearly all actives have a fitted effect of over 55% in size. Summed up: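 Using CellTiter-Fluor, viability of Gli1-Luc reporter 3T3 cells is read by fluorescence in the wells used for the Shh luciferase assay. Treatment lasts 23 hr with conditioned medium, then reagent 1 hr at 37C.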

A short description of test [16]: qHTS assay to identify small molecule agonists of the sonic hedgehog signaling (Shh) pathway (AID 1259368; calls by dose curve;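 further: NIH/3T3-derived 3T3Gli1-Luc cells carrying a stable Gli1-driven firefly luciferase reporter; series mostly up to about 92 µM; nearly all actives have a fitted effect of over 15% in size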). Summed up: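 NIH/3T3-derived 3T3Gli1-Luc cells with stably integrated Gli1-driven firefly luciferase, 2,000 cells/well, compounds added after 4 hr. Incubated 24 hr at 37C, 5% CO2; luminescence read after 30 min with luciferase reagent at room temperature.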

Test [17] in a line: qHTS assay to identify small molecule antagonists of the sonic hedgehog signaling (Shh) pathway (AID 1259369; calls by dose curve; further: nearly all actives have a fitted effect of over 45% in size; further: potency means the concentration at half of the fitted maximal effect). Summed up:
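NIH/3T3-derived Gli1-Luc reporter cells plated 4 h, dosed with compound, then stimulated with conditioned medium for 24 h at 37 C. Firefly luciferase luminescence read after 30 min with detection reagent at room temperature.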

A short description of test [18]: A CellTox Green Cytotoxicity Assay to monitor cytotoxicity in HEK293 cells - 8 hour (AID 1224884). Further: nearly all actives have a fitted effect of over 35% in size. The essentials: as §3
For test [19], the target named is Androgen receptor (Homo sapiens) (UniProt P10275). Nature of the test: qHTS assay to identify small molecule antagonists of the androgen receptor (AR) signaling pathway using the MDA cell line in the presence of 0.5 nM R1881 (AID 1259243). Further: nearly all actives have a fitted effect of over 50% in size. Further: potency means the concentration at half of the fitted maximal effect. Summed up:
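MDA-kb2 cells (MMTV-luciferase, responsive to AR and GR) at 3,000/well, rested 5 h at 37C, 0% CO2, then given compounds plus 0.5 nM R1881 (final) for 16 hr. Luciferase read with ONE-Glo after 30 min at room temperature.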

Unmarked numbers belong to inactive results. Inconclusive results are not listed. The source made the active and inactive calls. Unless noted, the call rests on the fitted dose curve; in most records, active means well fitted curve in the direction sought with a large enough effect in the repeat runs; inconclusive means weak or mixed curves; inactive means no such curve, though single readings can be large; an effect the other way counts as inactive or inconclusive.

Chain of Estrogen receptor (Homo sapiens) (P03372 whole entry, looked up): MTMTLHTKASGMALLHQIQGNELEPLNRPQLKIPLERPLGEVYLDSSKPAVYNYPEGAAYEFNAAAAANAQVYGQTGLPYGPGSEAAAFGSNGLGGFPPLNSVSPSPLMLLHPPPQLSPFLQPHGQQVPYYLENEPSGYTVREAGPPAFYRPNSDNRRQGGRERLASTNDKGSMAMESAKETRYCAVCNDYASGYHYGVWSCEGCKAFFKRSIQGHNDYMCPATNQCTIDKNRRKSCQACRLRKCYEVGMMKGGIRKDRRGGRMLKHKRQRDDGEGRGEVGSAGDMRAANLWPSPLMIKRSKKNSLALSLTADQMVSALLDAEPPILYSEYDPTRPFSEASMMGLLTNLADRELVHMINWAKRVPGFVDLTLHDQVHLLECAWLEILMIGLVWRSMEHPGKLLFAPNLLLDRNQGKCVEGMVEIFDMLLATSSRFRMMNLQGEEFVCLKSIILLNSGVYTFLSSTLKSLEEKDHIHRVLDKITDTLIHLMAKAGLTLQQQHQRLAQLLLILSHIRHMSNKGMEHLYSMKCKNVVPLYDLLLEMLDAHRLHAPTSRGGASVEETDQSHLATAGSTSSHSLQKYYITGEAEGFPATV
Chain of Androgen receptor (Homo sapiens) (P10275 whole entry, looked up): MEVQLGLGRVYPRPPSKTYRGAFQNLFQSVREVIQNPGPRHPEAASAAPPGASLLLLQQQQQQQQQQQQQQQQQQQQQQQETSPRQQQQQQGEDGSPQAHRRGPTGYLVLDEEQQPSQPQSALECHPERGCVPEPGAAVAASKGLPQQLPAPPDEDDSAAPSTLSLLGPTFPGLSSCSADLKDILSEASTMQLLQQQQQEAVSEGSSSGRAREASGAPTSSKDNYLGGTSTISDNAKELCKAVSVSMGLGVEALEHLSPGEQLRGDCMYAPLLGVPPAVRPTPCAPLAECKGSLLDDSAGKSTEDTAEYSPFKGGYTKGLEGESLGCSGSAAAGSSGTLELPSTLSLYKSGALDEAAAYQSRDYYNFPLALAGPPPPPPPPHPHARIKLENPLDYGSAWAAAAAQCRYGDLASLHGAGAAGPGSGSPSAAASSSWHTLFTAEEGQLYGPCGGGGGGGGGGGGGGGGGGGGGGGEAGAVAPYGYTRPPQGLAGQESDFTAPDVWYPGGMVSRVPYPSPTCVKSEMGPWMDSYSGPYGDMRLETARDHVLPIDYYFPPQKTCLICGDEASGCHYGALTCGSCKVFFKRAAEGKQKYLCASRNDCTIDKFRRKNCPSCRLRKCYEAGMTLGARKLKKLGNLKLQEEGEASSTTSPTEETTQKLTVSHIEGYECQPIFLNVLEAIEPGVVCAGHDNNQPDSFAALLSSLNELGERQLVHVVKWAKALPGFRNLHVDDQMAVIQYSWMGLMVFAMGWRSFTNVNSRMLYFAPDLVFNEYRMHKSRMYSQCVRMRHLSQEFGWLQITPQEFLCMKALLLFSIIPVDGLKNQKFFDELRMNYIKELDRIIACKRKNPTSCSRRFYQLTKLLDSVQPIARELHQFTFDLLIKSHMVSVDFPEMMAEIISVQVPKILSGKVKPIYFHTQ

Take `CC[C@H](C)[C@H](N)C(=O)O`: the Potency entry in test [1], in test [2], in [3], in test [4], in [5] and in [6] was “inactive” throughout. Further, the Potency result in test [7], in [8], in test [9], in [10], in test [11] and in test [12] was “inactive” throughout. Moreover, the Potency result in [14], in test [15] and in test [17] was “inactive” throughout. Further, the compound was classed as inactive in [13] and in test [16].
On to `O=C(c1ccc(O)cc1)c1ccc(O)cc1`, for which the Potency entry in test [1], in [18], in test [2], in test [4], in test [5] and in test [6] was “inactive” throughout. The Potency result in test [7], in test [8], in test [9] and in test [14] was “inactive” in each case. In addition, the compound was called inactive in test [13] and in [16].
For `O=C(O)c1cccc(N(Cc2cccnc2)c2ccc(OC(F)F)c(OC(F)F)c2)c1`, the Potency entry in [1], in [18], in [4], in test [5], in test [7] and in test [8] was “inactive” throughout. Moreover, the Potency entry in test [9], in [12], in [14] and in test [15] was “inactive” in each case. Also, the Potency in test [6] was 17.4 µM (active); in test [19], 24.3 µM (active); in [17], 0.969 µM (active). Also, the result in test [13] and in [16] was inactive.
For `O=C(c1ccccc1)c1ccc2n1CCC2C(=O)O` (stereo unspecified), the Potency result in test [1], in test [3], in test [4], in test [5], in test [6] and in [7] was “inactive” in each case. Moreover, the Potency result in test [8], in test [9], in test [11], in test [14], in [15] and in test [17] was “inactive” in each case. Moreover, in [12], the Potency was 7.5 µM (active). The call in [13] and in test [16] was inactive.
For the compound `C=C(C)C(=O)OC(C)C`, the Potency result in test [1], in test [18], in [2], in [3], in [4] and in [5] was “inactive” each time. Further, the Potency entry in [6], in test [7], in [9], in test [19], in test [10] and in test [12] was “inactive” throughout. Further, the Potency entry in [14], in test [15] and in test [17] was “inactive” throughout. Also, the compound was called inactive in test [13] and in test [16].
For `CCC(C)N(C)C(=O)c1cc2ccccc2c(-c2ccccc2Cl)n1` (stereo unspecified), the Potency was 25.2 µM (active) in test [1], 20 µM (active) in test [6] and 28 µM (active) in test [19]. For the same compound, the Potency result in [18], in test [2], in test [4], in test [5], in test [7] and in [8] was “inactive” each time. Moreover, the Potency result in [9], in [12] and in [17] was “inactive” each time. For the same compound, the outcome in test [13] and in [16] was inactive.
Regarding `c1ccc(OCc2ccc(CCCN3CCOCC3)cc2)cc1`, the Potency entry in test [18], in [2], in test [5], in test [6], in [9] and in test [11] was “inactive” each time. The Potency result in [14] and in [15] was “inactive” in each case. Also, the Potency in test [19] is 29.8 µM (active). The compound was classed as inactive in test [13] and in [16].
As for `CNCC[C@@H](Oc1ccccc1C)c1ccccc1`, the Potency result in test [1], in test [2], in test [3], in test [4], in [5] and in test [7] was “inactive” each time. In addition, the Potency result in test [8], in test [9], in test [10], in test [11], in test [12] and in test [14] was “inactive” throughout. Moreover, in test [15], the Potency entry was “inactive”. Moreover, the outcome in test [13] and in test [16] was inactive.
As to `CCC(=O)OC(C)(C)C1CC=C(C)CC1` (stereo unspecified), the Potency result in [1], in test [18], in [3], in [4], in [5] and in test [6] was “inactive” in each case. In addition, the Potency result in test [7], in [8], in [9], in [12], in test [15] and in test [17] was “inactive” throughout. Besides, the result in [13] and in test [16] was inactive.
For the compound `CCCCCCCCCCCCCCC1CO1` (stereo unspecified), the Potency entry in [1], in test [18], in test [2], in test [3], in test [4] and in test [5] was “inactive” throughout. Besides, the Potency result in [6], in test [7], in test [8], in test [9], in test [12] and in [14] was “inactive” each time. The Potency result in test [15] and in test [17] was “inactive” each time. In addition, the outcome in [13] and in test [16] was inactive.
As to `c1ccc(-c2nc[nH]c2-c2ccccc2)cc1`, the Potency result in [18], in test [2], in [3], in test [4], in [5] and in [6] was “inactive” throughout. The Potency entry in test [8], in [9], in test [11], in test [12], in [14] and in [15] was “inactive” throughout. The outcome in test [13] and in test [16] was inactive.
Turning to `CN(C)C/C=C(/c1ccc(Br)cc1)c1cccnc1`, the Potency entry in [1], in test [18], in test [2], in test [3], in test [4] and in test [5] was “inactive” in each case. The Potency result in test [6], in [7], in [8], in test [9], in test [11] and in test [12] was “inactive” each time. Further, the Potency result in test [14] and in test [15] was “inactive” each time. Also, the compound was classed as inactive in [13] and in test [16].
On to `CCCCOc1cc(C(=O)OCCN(CC)CC)ccc1N`, for which the Potency entry in [18], in test [2], in test [3], in test [4], in [5] and in test [6] was “inactive” in each case. Moreover, the Potency entry in test [8], in test [9], in test [11], in test [12], in test [14] and in test [15] was “inactive” throughout. Besides, the Potency result in test [17] was “inactive”. The call in test [13] and in [16] was inactive.
